Measurements from PubChem BioAssay (Tox21).
Where “and” joins values, the source holds several entries; their conditions need not be identical. Identical values can stand only once. Records with an inconclusive call do not appear. More than one record can exist for a structure, and the calls need not agree. Calls of active or inactive are those of the source. Unless noted, the call rests on the fitted dose curve; in most records, active means well fitted curve in the direction sought with a large enough effect in the repeat runs; inconclusive means weak or mixed curves; inactive means no such curve, though single readings can be large; an effect the other way counts as inactive or inconclusive.

Legend:
[1] = target: Acetylcholinesterase (Homo sapiens) (UniProt P22303); experiment: Acetylcholinesterase (AChE) small molecule antagonists: enzyme-based qHTS assay (AID 1347397; calls by dose curve; further: nearly all actives have a fitted effect of over 55% in size; further: potency means the concentration at half of the fitted maximal effect); conditions: Potency: AChE enzyme activity inhibition
Summary of the method: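 Recombinant human AChE, dispensed at 50 mU/mL, was preincubated with Tox21 10K compounds or DMSO vehicle for 30 min at room temperature. DTNB plus acetylthiocholine was then added, and thiocholine was measured colorimetrically after a further 10 min.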

[2] = target: Acetylcholinesterase (Homo sapiens) (UniProt P22303); experiment: Acetylcholinesterase (AChE) small molecule antagonists: fluorescence cell-based qHTS assay (AID 1347398; calls by dose curve; further: nearly all actives have a fitted effect of over 50% in size; further: potency means the concentration at half of the fitted maximal effect); conditions: Potency: AChE activity
Summary of the method: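 Human SH-SY5Y cells were plated overnight at 37 C, exposed to compound for 30 min at 37 C, 5% CO2, then given acetylthiocholine plus Thiolite Green for 40 min at room temperature; thiocholine fluorescence (Ex/Em 490/520 nm) reports endogenous AChE activity.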

[3] = target: Acetylcholinesterase (Homo sapiens) (UniProt P22303); experiment: Acetylcholinesterase (AChE) small molecule antagonists: enzyme-based qHTS assay with human liver microsomes (AID 1347399; calls by dose curve; further: nearly all actives have a fitted effect of over 60% in size); conditions: Potency: qHTS inhibition
Summary of the method: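 Recombinant human AChE (50 mU/mL in the enzyme mix) and human liver microsomes (0.25 mg/mL final) were preincubated with compound and NADPH (0.25 mg/mL final) for 30 min at 37 C. Acetylthiocholine/DTNB was then added; thiocholine was read colorimetrically after 10 min at room temperature.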

[4] = target: Cytochrome P450 2D6 (Homo sapiens) (UniProt P10635); experiment: Cytochrome P450 Family 2 Subfamily D Member 6 (CYP2D6) small molecule antagonists: luciferase reporter qHTS assay (AID 1671196); further: nearly all actives have a fitted effect of over 50% in size; further: potency means the concentration at half of the fitted maximal effect; on activity change, negative = inhibition: series mostly up to about 120 µM
Summary of the method: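 CYP2D6 enzyme–substrate mix was held with compound for 10 min at room temperature, then NADPH regeneration solution was added and the reaction ran 1 h at room temperature. Luciferin product was detected by luminescence after 20 min with detection reagent.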

[5] = target: Cytochrome P450 2C19 (Homo sapiens) (UniProt P33261); experiment: Cytochrome P450 Family 2 Subfamily C Member 19 (CYP2C19) small molecule antagonists: luciferase reporter qHTS assay (AID 1671197); further: nearly all actives have a fitted effect of over 65% in size; further: potency means the concentration at half of the fitted maximal effect; on activity change, negative = inhibition: series mostly up to about 120 µM
Summary of the method: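 Light output is proportional to CYP2C19 activity: proluciferin substrate is converted to luciferin, then detected by a luciferin detection reagent that also stops the 1 h, 37C NADPH-driven reaction. Ketoconazole serves as positive control.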

[6] = target: Cytochrome P450 2C9 (Homo sapiens) (UniProt P11712); experiment: Cytochrome P450 Family 2 Subfamily C Member 9 (CYP2C9) small molecule antagonists: luciferase reporter qHTS assay (AID 1671198); further: nearly all actives have a fitted effect of over 50% in size; further: potency means the concentration at half of the fitted maximal effect; on activity change, negative = inhibition: series mostly up to about 120 µM
Summary of the method: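 CYP2C9 activity was measured with a P450-Glo proluciferin substrate. Enzyme–substrate mix was held with compound for 10 min at room temperature, then NADPH regeneration solution was added for 1 h at 37C. Luciferin product was read as luminescence.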

[7] = target: Cytochrome P450 1A2 (Homo sapiens) (UniProt P05177); experiment: Cytochrome P450 Family 1 Subfamily A Member 2 (CYP1A2) small molecule antagonists: luciferase reporter qHTS assay (AID 1671199); further: nearly all actives have a fitted effect of over 50% in size; further: potency means the concentration at half of the fitted maximal effect; on activity change, negative = inhibition: series mostly up to about 120 µM
Summary of the method: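 Human CYP1A2 activity measured with a P450-Glo proluciferin substrate; compounds in DMSO preincubated 10 min at room temperature with enzyme-substrate mix, then NADPH regeneration system added for 1 h. Luciferin detection reagent, 20 min, luminescence read.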

[8] = target: Voltage-gated inwardly rectifying potassium channel KCNH2 (Homo sapiens) (UniProt Q12809); experiment: Human Ether-a-go-go-Related Gene (hERG) channel small molecule antagonists: fluorescence cell-based qHTS assay (AID 1671200); further: nearly all actives have a fitted effect of over 50% in size; further: potency means the concentration at half of the fitted maximal effect;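 on activity change, negative = inhibition: hERG-expressing U2OS cells given a thallium stimulus after FluxOR II dye loading; series mostly up to about 77 µM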
Summary of the method: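 Fluorescence at 540 nm emission (480 nm excitation) was recorded kinetically for 2 min at 1-second intervals once the thallium-containing stimulus reached cells previously loaded with FluxOR II dye.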

[9] = target: Cytochrome P450 3A4 (Homo sapiens) (UniProt P08684); experiment: Cytochrome P450 Family 3 Subfamily A Member 4 (CYP3A4) small molecule antagonists: luciferase reporter qHTS assay (AID 1671201); further: nearly all actives have a fitted effect of over 50% in size; further: potency means the concentration at half of the fitted maximal effect; on activity change, negative = inhibition: series mostly up to about 120 µM
Summary of the method: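 qHTS, 1536-well. CYP3A4 + proluciferin substrate, cpd 10 min RT → NADPH regen 1 h RT → detection reagent 20 min → luminescence (RLU). Ketoconazole positive control.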
On the % scale 0 is the no-effect control and ±100 the full control effect.

Chain of Cytochrome P450 3A4 (Homo sapiens) (P08684 whole entry, looked up): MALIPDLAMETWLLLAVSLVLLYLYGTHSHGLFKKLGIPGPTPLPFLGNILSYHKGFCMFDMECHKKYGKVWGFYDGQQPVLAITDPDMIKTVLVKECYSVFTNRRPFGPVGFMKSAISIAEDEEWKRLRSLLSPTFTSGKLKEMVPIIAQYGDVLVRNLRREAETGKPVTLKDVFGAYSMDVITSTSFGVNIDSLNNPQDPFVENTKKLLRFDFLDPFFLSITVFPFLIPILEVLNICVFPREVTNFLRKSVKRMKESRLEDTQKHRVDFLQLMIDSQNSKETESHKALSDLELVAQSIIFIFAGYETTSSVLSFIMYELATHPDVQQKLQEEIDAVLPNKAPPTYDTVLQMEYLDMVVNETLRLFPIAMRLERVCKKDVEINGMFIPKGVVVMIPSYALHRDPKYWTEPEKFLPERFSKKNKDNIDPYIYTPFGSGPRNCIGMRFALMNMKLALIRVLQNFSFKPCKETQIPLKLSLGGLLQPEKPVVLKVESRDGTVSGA
Chain of Voltage-gated inwardly rectifying potassium channel KCNH2 (Homo sapiens) (Q12809 whole entry, looked up): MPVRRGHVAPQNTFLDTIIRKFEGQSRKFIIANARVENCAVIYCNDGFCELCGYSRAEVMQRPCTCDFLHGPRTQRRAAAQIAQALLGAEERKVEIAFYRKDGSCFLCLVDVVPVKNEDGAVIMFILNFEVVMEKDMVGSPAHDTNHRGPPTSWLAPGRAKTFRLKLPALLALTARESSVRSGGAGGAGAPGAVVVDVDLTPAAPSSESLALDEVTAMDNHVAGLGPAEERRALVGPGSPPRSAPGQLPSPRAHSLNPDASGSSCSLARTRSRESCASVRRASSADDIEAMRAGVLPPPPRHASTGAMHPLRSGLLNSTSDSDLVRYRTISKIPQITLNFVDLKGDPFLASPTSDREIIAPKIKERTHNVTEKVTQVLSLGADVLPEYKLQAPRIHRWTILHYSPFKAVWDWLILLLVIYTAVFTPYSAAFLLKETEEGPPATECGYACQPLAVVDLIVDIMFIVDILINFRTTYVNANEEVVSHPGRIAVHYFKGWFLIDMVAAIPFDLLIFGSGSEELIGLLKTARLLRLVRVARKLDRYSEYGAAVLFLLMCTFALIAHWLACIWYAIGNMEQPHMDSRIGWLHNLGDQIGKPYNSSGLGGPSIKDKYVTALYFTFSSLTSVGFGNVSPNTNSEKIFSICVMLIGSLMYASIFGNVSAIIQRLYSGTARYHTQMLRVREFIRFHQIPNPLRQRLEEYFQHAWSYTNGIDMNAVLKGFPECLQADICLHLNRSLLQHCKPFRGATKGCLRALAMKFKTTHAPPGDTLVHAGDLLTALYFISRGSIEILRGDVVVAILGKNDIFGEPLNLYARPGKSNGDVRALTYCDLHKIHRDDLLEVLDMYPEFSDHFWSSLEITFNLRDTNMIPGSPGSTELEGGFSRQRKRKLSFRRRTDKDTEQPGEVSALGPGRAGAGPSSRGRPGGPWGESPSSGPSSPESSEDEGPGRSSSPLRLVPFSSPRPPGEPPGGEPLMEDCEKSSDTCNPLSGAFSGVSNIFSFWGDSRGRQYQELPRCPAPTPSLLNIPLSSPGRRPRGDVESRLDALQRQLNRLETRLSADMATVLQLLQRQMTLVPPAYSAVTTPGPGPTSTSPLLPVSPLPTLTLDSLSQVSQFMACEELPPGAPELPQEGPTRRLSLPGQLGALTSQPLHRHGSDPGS
Chain of Acetylcholinesterase (Homo sapiens) (P22303 whole entry, looked up): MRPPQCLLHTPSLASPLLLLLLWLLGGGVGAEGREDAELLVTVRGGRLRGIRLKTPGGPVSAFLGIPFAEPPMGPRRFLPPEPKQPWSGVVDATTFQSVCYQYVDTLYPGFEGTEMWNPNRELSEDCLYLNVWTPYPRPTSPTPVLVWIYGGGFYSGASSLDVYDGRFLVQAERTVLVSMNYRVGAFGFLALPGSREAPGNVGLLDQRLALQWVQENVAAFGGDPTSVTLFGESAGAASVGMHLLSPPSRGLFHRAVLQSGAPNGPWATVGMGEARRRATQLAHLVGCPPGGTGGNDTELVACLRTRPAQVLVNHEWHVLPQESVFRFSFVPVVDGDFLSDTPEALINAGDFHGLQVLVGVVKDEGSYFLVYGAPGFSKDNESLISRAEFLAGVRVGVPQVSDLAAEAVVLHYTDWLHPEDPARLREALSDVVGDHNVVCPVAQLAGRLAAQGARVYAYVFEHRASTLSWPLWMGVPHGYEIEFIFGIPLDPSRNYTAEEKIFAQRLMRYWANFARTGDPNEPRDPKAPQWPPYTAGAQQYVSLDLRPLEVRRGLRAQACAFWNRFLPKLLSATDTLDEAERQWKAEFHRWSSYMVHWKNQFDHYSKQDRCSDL
Chain of Cytochrome P450 2C9 (Homo sapiens) (P11712 whole entry, looked up): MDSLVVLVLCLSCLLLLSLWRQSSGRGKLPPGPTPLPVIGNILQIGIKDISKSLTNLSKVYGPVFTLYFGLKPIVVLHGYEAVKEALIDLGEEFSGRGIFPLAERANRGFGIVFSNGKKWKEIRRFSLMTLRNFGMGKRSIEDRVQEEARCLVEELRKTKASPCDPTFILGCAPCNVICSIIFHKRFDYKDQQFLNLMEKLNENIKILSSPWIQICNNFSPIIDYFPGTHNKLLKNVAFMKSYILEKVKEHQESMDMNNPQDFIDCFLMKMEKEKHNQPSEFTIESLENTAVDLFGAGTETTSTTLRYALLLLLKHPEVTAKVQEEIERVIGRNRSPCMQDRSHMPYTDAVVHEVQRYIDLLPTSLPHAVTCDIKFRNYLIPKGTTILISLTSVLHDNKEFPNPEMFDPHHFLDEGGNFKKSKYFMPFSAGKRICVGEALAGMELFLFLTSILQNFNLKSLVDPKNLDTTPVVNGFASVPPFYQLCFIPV
Chain of Cytochrome P450 2C19 (Homo sapiens) (P33261 whole entry, looked up): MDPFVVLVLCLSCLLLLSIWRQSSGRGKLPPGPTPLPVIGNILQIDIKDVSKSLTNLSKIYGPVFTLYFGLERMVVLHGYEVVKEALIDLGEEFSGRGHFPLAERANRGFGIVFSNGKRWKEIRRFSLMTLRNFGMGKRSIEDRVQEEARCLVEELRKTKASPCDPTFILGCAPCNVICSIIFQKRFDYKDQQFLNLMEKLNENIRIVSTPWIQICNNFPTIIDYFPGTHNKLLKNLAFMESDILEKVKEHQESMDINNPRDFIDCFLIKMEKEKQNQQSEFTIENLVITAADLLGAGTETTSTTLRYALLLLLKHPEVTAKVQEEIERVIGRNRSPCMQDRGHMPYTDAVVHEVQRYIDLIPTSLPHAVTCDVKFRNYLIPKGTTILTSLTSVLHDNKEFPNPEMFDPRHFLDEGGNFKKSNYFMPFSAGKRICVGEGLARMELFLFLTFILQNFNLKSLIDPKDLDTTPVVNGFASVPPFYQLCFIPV
Chain of Cytochrome P450 2D6 (Homo sapiens) (P10635 whole entry, looked up): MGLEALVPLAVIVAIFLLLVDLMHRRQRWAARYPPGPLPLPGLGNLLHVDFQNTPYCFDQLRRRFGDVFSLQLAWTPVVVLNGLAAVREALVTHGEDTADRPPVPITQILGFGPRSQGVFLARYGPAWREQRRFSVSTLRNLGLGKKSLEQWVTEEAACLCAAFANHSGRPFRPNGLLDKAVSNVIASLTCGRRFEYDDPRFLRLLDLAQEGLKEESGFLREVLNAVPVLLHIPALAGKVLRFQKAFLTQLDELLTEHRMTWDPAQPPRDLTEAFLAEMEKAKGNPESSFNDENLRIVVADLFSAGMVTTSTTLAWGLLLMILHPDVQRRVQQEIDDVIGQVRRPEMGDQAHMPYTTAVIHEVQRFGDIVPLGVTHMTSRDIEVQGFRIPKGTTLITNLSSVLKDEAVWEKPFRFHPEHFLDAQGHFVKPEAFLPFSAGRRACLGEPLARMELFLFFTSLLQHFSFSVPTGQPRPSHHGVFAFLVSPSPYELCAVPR
Chain of Cytochrome P450 1A2 (Homo sapiens) (P05177 whole entry, looked up): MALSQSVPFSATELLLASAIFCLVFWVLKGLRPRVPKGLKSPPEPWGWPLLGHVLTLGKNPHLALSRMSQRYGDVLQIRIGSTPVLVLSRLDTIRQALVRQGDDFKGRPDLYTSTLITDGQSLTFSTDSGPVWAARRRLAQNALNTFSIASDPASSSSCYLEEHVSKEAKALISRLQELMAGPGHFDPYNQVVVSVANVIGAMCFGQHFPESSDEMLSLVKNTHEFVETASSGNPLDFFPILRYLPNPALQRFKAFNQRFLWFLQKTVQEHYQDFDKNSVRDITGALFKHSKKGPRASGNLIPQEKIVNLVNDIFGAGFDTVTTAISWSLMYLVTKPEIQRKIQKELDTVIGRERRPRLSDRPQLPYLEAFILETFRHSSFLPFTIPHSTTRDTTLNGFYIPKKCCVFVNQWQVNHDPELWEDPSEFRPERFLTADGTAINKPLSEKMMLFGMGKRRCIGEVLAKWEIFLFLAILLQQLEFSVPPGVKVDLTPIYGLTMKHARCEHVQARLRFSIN

Oc1ccc(Cl)cc1Cl
inactive: Potency [1] | Potency [2] | Potency [3] | Potency [4] | Potency [6] | Potency [8] | Potency [9]
active: Potency [7] 35.3 µM and 39.9 µM
70.5 µM (active) and inactive: Potency [5]

CC(C)(O)C#N
inactive and 39.9 µM (active): Potency [7]
active: Potency [5] 75.3 µM and 39.9 µM | Potency [6] 42.4 µM
inactive: Potency [1] | Potency [2] | Potency [3] | Potency [8] | Potency [9]

Brc1ccc(Br)cc1
inactive: Potency [1] | Potency [2] | Potency [3] | Potency [5] | Potency [6] | Potency [7] | Potency [8] | Potency [9]

CC(O)CN(CC(C)O)CC(C)O (stereo unspecified)
inactive: Potency [2] | Potency [3] | Potency [4] | Potency [5] | Potency [6] | Potency [7] | Potency [8] | Potency [9]

COP(=S)(OC)Oc1ccc(Sc2ccc(OP(=S)(OC)OC)cc2)cc1
active: Potency [5] 3.17 µM and 4.9 µM | Potency [6] 5.64 µM and 11 µM
inactive: Potency [1] | Potency [2] | Potency [3] | Potency [7] | Potency [8] | Potency [9]

ClC(Cl)(Cl)Br
active: Potency [5] 39.4 µM
inactive: Potency [2] | Potency [3] | Potency [4] | activity change, negative = inhibition [5] 17.8% [at 23.6 µM] | activity change, negative = inhibition [6] -6.85% [at 23.6 µM] | Potency [7] | Potency [8] | Potency [9]

ClCc1ccccn1
inactive: Potency [1] | Potency [2] | Potency [3] | Potency [6] | Potency [7] | Potency [8] | Potency [9]
78.1 µM (active) and inactive: Potency [5]

COc1ccc(C=O)cc1OC
inactive: Potency [1] | Potency [2] | Potency [3] | Potency [6] | Potency [8] | Potency [9]
active: Potency [5] 9.04 µM and 71 µM | Potency [7] 32.1 µM and 31.7 µM

Cc1cccc(N=Nc2ccc(N(C)C)cc2)c1
active: Potency [5] 10.2 µM and 17.8 µM | Potency [7] 2.28 µM and 3.56 µM
inactive: Potency [1] | Potency [2] | Potency [3] | Potency [4] | Potency [8] | Potency [9]

OCCOCCO
inactive: Potency [1] | Potency [2] | Potency [3] | Potency [6] | Potency [7] | Potency [8] | Potency [9]
82.1 µM (active) and inactive: Potency [5]

O=NN1CCOCC1
inactive: Potency [2] | Potency [3] | Potency [4] | Potency [5] | Potency [6] | Potency [7] | Potency [8] | Potency [9]

NC(=O)CN1CCCC1=O
inactive: Potency [2] | Potency [3] | Potency [4] | Potency [5] | Potency [6] | Potency [7] | Potency [8] | Potency [9]

CC(C)=CC1C(C(=O)OCc2cccc(Oc3ccccc3)c2)C1(C)C (stereo unspecified)
active: Potency [5] 7.96 µM | Potency [6] 3.17 µM and 3.09 µM
inactive: Potency [1] | Potency [2] | Potency [3] | Potency [8] | Potency [9]

COc1ccc(O)c(C(C)(C)C)c1
active: Potency [5] 7.99 µM and 5.64 µM | Potency [6] 25.3 µM and 31.7 µM | Potency [7] 39.9 µM
inactive: Potency [1] | Potency [2] | Potency [3] | Potency [8]

CCCCOC(=O)COC(=O)c1ccccc1C(=O)OCCCC
active: Potency [5] 7.93 µM and 11.2 µM | Potency [6] 6.3 µM and 7.1 µM | Potency [7] 11.2 µM and 20 µM | Potency [9] 22.3 µM and 35.6 µM
inactive: Potency [1] | Potency [2] | Potency [3]

CCCCC(C#N)(Cn1cncn1)c1ccc(Cl)cc1 (stereo unspecified)
inactive: Potency [1] | Potency [2] | Potency [3] | Potency [8]
active: Potency [5] 794 nM and 633 nM | Potency [6] 28.2 µM and 25.2 µM | Potency [9] 158 nM and 224 nM

Clc1cccc(Cl)c1
inactive: Potency [1] | Potency [2] | Potency [3] | Potency [6] | Potency [8] | Potency [9]
62.8 µM (active) and inactive: Potency [5]

Clc1ccc(C(Cl)(Cl)Cl)cc1
inactive and 28.3 µM (active): Potency [5]
inactive: Potency [1] | Potency [2] | Potency [3] | Potency [6] | Potency [7] | Potency [8] | Potency [9]

CC[n+]1c(-c2ccccc2)c2cc(N)ccc2c2ccc(N)cc21
inactive: Potency [3] | Potency [8]
active: Potency [1] 79.3 µM | Potency [2] 31.6 µM and 12.3 µM | Potency [5] 7.07 µM and 5.49 µM | Potency [6] 35.4 µM and 30.9 µM | Potency [7] 9.99 µM and 10.2 µM

CCOC(=O)c1ccccc1N
active: Potency [7] 28.1 µM and 31.7 µM
inactive: Potency [2] | Potency [3] | Potency [4] | Potency [5] | Potency [6] | Potency [8] | Potency [9]

C=CC(Cl)CCl (stereo unspecified)
40.7 µM (active) and inactive: Potency [5]
inactive: Potency [1] | Potency [2] | Potency [3] | Potency [8] | Potency [9]

COC(=O)Nc1nc2ccccc2[nH]1
inactive: Potency [2] | Potency [3] | Potency [4] | Potency [5] | Potency [8]
active: Potency [7] 11.2 µM and 20 µM
inactive and 71 µM (active): Potency [6]

CC(C)=CC1C(C(=O)OCN2C(=O)C3=C(CCCC3)C2=O)C1(C)C (stereo unspecified)
active: Potency [5] 8.94 µM and 3.89 µM | Potency [6] 35.6 µM and 27.5 µM | Potency [8] 38.9 µM
inactive: Potency [1] | Potency [2] | Potency [3] | Potency [7]

O=[N+]([O-])c1ccc(Cl)c([N+](=O)[O-])c1
inactive: Potency [1] | Potency [2] | Potency [3] | Potency [8] | Potency [9]
active: Potency [5] 40.6 µM and 79.6 µM | Potency [7] 12.8 µM and 11.2 µM

Oc1ccc(Cl)cc1Cc1ccccc1
active: Potency [5] 3.56 µM and 1.61 µM and 2.19 µM | Potency [6] 25.2 µM and 12.1 µM and 9.77 µM | Potency [7] 44.8 µM and 33 µM and 30.9 µM
inactive: Potency [2] | Potency [3] | Potency [8] | Potency [9]
67.8 µM (active) and inactive: Potency [4]

N#Cc1c(Cl)c(Cl)c(Cl)c(C#N)c1Cl
active: Potency [5] 17.5 µM and 22.4 µM | Potency [6] 5.53 µM and 5.64 µM | Potency [7] 984 nM and 1 µM | Potency [9] 984 nM and 1.26 µM
34.9 µM (active) and inactive: Potency [4]
inactive: Potency [1] | Potency [3] | Potency [8]

CCC1(c2ccc(N)cc2)CCC(=O)NC1=O (stereo unspecified)
active: Potency [9] 31.7 µM and 13.8 µM
inactive: Potency [1] | Potency [2] | Potency [3] | Potency [5] | Potency [6] | Potency [7] | Potency [8]

ClC(Cl)=C(Cl)C(Cl)=C(Cl)Cl
inactive: Potency [1] | Potency [2] | Potency [3] | Potency [5] | Potency [6] | Potency [7] | Potency [8] | Potency [9]

CCCCOCCOC(C)=O
inactive: Potency [1] | Potency [2] | Potency [3] | Potency [6] | Potency [7] | Potency [8] | Potency [9]
77.6 µM (active) and inactive: Potency [5]

O=C(O)CF
inactive: Potency [1] | Potency [2] | Potency [3] | Potency [5] | Potency [6] | Potency [7] | Potency [8] | Potency [9]

CN(C)P(=O)(N(C)C)N(C)C
inactive: Potency [1] | Potency [2] | Potency [3] | Potency [5] | Potency [6] | Potency [7] | Potency [8] | Potency [9]

CCCCCCCCCc1ccc(O)cc1
active: Potency [5] 6.39 µM and 10 µM | Potency [6] 20.2 µM and 31.7 µM
inactive and 39.9 µM (active): Potency [7]
inactive: Potency [2] | Potency [3] | Potency [4] | Potency [8]

CSc1nc(NC(C)C)nc(NC(C)C)n1
active: Potency [5] 39.8 µM and 71 µM | Potency [7] 17.8 µM
inactive: Potency [1] | Potency [2] | Potency [3] | Potency [8] | Potency [9]

C[N+](C)(C)CC(=O)O
inactive: Potency [2] | Potency [3] | Potency [4] | Potency [5] | Potency [6] | Potency [8] | Potency [9]
inactive and 17.4 µM (active): Potency [7]

CC(C)(O)C(=O)Nc1ccc([N+](=O)[O-])c(C(F)(F)F)c1
active: Potency [5] 18.2 µM and 26 µM | Potency [6] 25.7 µM and 29.2 µM | Potency [7] 7.25 µM and 6.53 µM | Potency [9] 40.8 µM
inactive: Potency [1] | Potency [2] | Potency [3] | Potency [8]

CCOP(=O)(OCC)OCC
17.5 µM (active) and inactive: Potency [7]
35 µM (active) and inactive: Potency [6]
inactive: Potency [1] | Potency [2] | Potency [3] | Potency [8] | Potency [9]
49.4 µM (active) and inactive: Potency [5]

CC(C)(c1ccccc1)c1ccc(O)cc1
inactive: Potency [2] | Potency [3] | Potency [4] | Potency [5] | Potency [7] | Potency [8] | Potency [9]
active: Potency [6] 11.2 µM and 12.6 µM

CN(C)c1nc(=O)n(C2CCCCC2)c(=O)n1C
inactive: Potency [1] | Potency [2] | Potency [3] | Potency [5] | Potency [6] | Potency [7] | Potency [8] | Potency [9]

O=P(OCCCl)(OCCCl)OCCCl
inactive: Potency [1] | Potency [2] | Potency [3] | Potency [4] | Potency [8] | Potency [9]
active: Potency [5] 70.4 µM | Potency [7] 35.3 µM and 35.6 µM
